Data taken from PubChem BioAssay (NCATS).
Results filed as inconclusive are left out. Where a call stands in place of a potency, no number is given. The source made the active and inactive calls. Calls come from the whole dose curve; as a rule, active = well fitted curve in the direction sought with a large enough effect; inconclusive = small, poorly fitted or top-dose-only effect, or another doubt; inactive = no such curve, though single readings can be large; an effect the other way counts as inactive or inconclusive.

Experiment: qHTS for Inhibitors of Plasmodium falciparum (GB4) proliferation (AID 504315); note: nearly all actives have a fitted effect of over 50% in size
Details: P. falciparum GB4 in erythrocytes, SYBR Green DNA, 72 h; series mostly up to 6.7 µM
Outline: (§1)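 Erythrocytes infected with P. falciparum line (0.3% parasitemia, 2.5% hematocrit final) incubated with compounds 72 h at 37 °C, 5% CO2; SYBR Green lysis buffer added, fluorescence read next day. Normalized to 0.29 uM artemisinin and DMSO.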

**Q.** Which Potency does the source give for `C=CCN1c2ccccc2[C@]23C[C@@H](C(=O)OC)N(C(=O)C4CCC4)C2=NC(C(=O)OC)=C(C(=O)OC)[C@H]13` here?
**A.** inactive

**Q.** For `C=C[C@@]1(C)CC[C@H](O)[C@H]2C(=O)CCC[C@H]21`, which Potency is on record?
**A.** inactive

**Q.** With `C=CCN1c2ccccc2[C@]23C[C@@H](C(=O)OC)N(C(=O)COCc4ccccc4)C2=NC(C(=O)OC)=C(C(=O)OC)[C@H]13` as the molecule, how does the Potency read?
**A.** inactive

**Q.** With `COC(=O)C1=C(C(=O)OC)[C@@H]2N(C)c3ccc(OC)cc3[C@@]23C[C@@H](C(=O)OC)N(S(=O)(=O)c2ccc4c(c2)OCCN4C)C3=N1` as the molecule, how does the Potency read?
**A.** inactive

**Q.** For `COC(=O)C1(C(=O)OC)CC(CO)C(=O)[C@@H]1c1ccccc1` (stereo partly drawn), which Potency is on record?
**A.** inactive

Experiment: qHTS for Inhibitors of Plasmodium falciparum (7G8) proliferation (AID 504316); note: nearly all actives have a fitted effect of over 65% in size; note: potency is the fitted concentration of half-maximal effect
Details: P. falciparum 7G8 in erythrocytes, SYBR Green DNA, 72 h; series mostly up to 6.7 µM
Outline: as §1

**Q.** With `O=C(NS(=O)(=O)c1ccc(F)cc1)O[C@@H]1C(=O)c2cc(Br)ccc2O[C@H]1c1ccc2c(c1)OCO2` as the molecule, how does the Potency read?
**A.** inactive

**Q.** With `COC(=O)CCC(=O)OC1(C)C(=O)C2=CN(Cc3ccc(OC)cc3)C(c3ccc(OC)cc3)=CC2=C(Br)C1=O` (stereo not drawn) as the molecule, how does the Potency read?
**A.** inactive

**Q.** For `CCCCc1nc2c(c3c1C[C@H](C)OC3)CN(S(=O)(=O)c1ccc(Cl)c3nonc13)CC2`, which Potency is on record?
**A.** inactive

**Q.** For `COC(=O)C1=C(C(=O)OC)[C@@H]2Nc3ccccc3[C@@]23C[C@@H](C(=O)OC)N(S(=O)(=O)c2cccs2)C3=N1`, which Potency is on record?
**A.** inactive

**Q.** Which Potency does the source give for `CC=Cc1cc2ccccc2c2c(C(=O)OC)c(C(=O)OC)c(C(=O)OC)n12` here?
**A.** inactive

**Q.** For `CCN1C(=O)[C@@H]2[C@H]3[C@H](O)[C@H](O)CC(=NO[C@@H](C)c4cc(-c5c(C)cc(C)cc5C)no4)[C@@H]3CC[C@H]2C1=O`, which Potency is on record?
**A.** inactive

**Q.** With `CCCC[C@]12Cc3cc(OC)c(OC)cc3[C@H](O1)C1=C(O2)C(=O)c2ccccc2C1=O` as the molecule, how does the Potency read?
**A.** 1.51 µM (active)

**Q.** For `CC#CCN1c2ccccc2[C@]23C[C@@H](C(=O)OC)N(C(C)=O)C2=NC(C(=O)OC)=C(C(=O)OC)[C@H]13`, which Potency is on record?
**A.** inactive

**Q.** Which Potency does the source give for `COC(=O)[C@@]1(C=C2c3ccc(F)cc3[C@@H](OC)[C@@H]2C)[C@@H]2CC=C[C@@H]21` here?
**A.** inactive

**Q.** With `CCCCc1nc2c(c3c1C[C@H](C)OC3)CN(S(=O)(=O)c1ccc3c(c1)OCCN3C)CC2` as the molecule, how does the Potency read?
**A.** inactive

**Q.** For `CCOC(=O)CN1C(=O)N[C@@H](CCc2ccccc2)C(C(=O)OC)=C1C`, which Potency is on record?
**A.** inactive

**Q.** With `COC(=O)CCCC1=CC2=C(c3ccccc3)C(=O)C(C)(OC(=O)C3CCCC3)C(=O)C2=CN1C1CCCC1` (stereo not drawn) as the molecule, how does the Potency read?
**A.** inactive

**Q.** For `CC1(C)O[C@@H]2[C@@H](O1)C(c1ccccc1)(c1ccccc1)OP(=O)(O)OC2(c1ccccc1)c1ccccc1`, which Potency is on record?
**A.** inactive

**Q.** With `COC(=O)C1=C(C(=O)OC)[C@@H]2N(C)c3ccc(OC)cc3[C@@]23C[C@@H](C(=O)OC)N(C(C)=O)C3=N1` as the molecule, how does the Potency read?
**A.** inactive

**Q.** For `COC(=O)CCC(=O)OC1(C)C(=O)C2=CN(CCCCO)C(c3ccc(OC)cc3)=CC2=C(Br)C1=O` (stereo not drawn), which Potency is on record?
**A.** inactive

**Q.** For `COC(=O)N1CCc2cc(OC)c(OC)cc2C1Cc1ccc(OC)cc1` (stereo not drawn), which Potency is on record?
**A.** inactive

**Q.** For `C=C(C)C(=O)c1ccc2c(c1)OCO2`, which Potency is on record?
**A.** inactive

**Q.** For `COC(=O)c1ccccc1S(=O)(=O)N1CCc2nc(COc3ccccc3)c3c(c2C1)CO[C@@H](C)C3`, which Potency is on record?
**A.** inactive

**Q.** With `C=CCN1c2ccccc2[C@]23C[C@@H](C(=O)OC)N=C2NC(C(=O)OC)=C(C(=O)OC)[C@H]13` as the molecule, how does the Potency read?
**A.** inactive

**Q.** With `C[C@@H](c1ccccc1)N1C(=O)[C@@H]2[C@H]3[C@H](O)[C@H](O)CC(=NNC(=O)OCc4ccccc4)[C@@H]3CC[C@H]2C1=O` as the molecule, how does the Potency read?
**A.** inactive

**Q.** For `C=C[C@@]1(C)CC[C@H](O)[C@H]2C(=O)CCC[C@H]21`, which Potency is on record?
**A.** inactive

**Q.** For `C=CCN1c2ccccc2[C@]23C[C@@H](C(=O)OC)N(C(=O)COCc4ccccc4)C2=NC(C(=O)OC)=C(C(=O)OC)[C@H]13`, which Potency is on record?
**A.** inactive

**Q.** For `COC(=O)C1=C(C(=O)OC)[C@@H]2N(C)c3ccc(OC)cc3[C@@]23C[C@@H](C(=O)OC)N(S(=O)(=O)c2ccc4c(c2)OCCN4C)C3=N1`, which Potency is on record?
**A.** inactive
